Results: PubChem BioAssay
Calls of active or inactive are those of the source.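 How the source made its calls, unless noted: active means inhibition of the reporter signal at or above 50%; inactive means inhibition below 50%.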

Key:
[1] = inhibitors of TNFa-induced NFkB p65 translocation, primary screen, imaging, HUVEC, MLSMR starter and 10KST1 sets (AID 438;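 active means inhibition above 20% together with a positive visual image hit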;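 further: compound added about 3h40 before a 20 min TNFalpha stimulation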;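 on inhibition: signal is the nuclear over cytoplasmic p65 intensity ratio per well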); details: HUVEC TNFa-induced p65 nuclear translocation; cell count: measured here: nuclei count (cytotoxicity indicator), at 2.08 µM; inhibition: at 2 µM, stronger effect = higher value, 0% TNFa-plus-vehicle, 100% no-TNFa wells
[2] = reduction of polyQ htt aggregates in cells – imaging, exon1htt(103Q)mCFP cells, high-content imaging, primary screen (AID 483;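 active means visual image review flags a hit and inhibition of aggregation exceeds 20%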;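 further: compound exposure lasted 3 days before fixation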;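 on nuclei count: percent of the per-plate median nuclei count of sample wells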); details: exon1htt(103Q)mCFP cell line, aggregate imaging, at 2 µM; inhibition of aggregation: stronger effect = higher value; nuclei count: measured here: cell count, toxicity
[3] = endothelial E-selectin expression blockers – imaging, HUVEC, immunofluorescence, MLSMR starter and 10KST1 sets, primary screen (AID 487;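 active means visually confirmed hit in the image check and inhibition above 20%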;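 on inhibition: signal is fraction of cell area covered by stained E-selectin grains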;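 on nuclei count: 100% = median nuclei count of all wells on the same plate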); details: HUVEC TNFalpha-induced E-selectin immunofluorescence imaging, at 2 µM; inhibition: stronger effect = higher value; nuclei count: measured here: cell number, toxicity
[4] = biological target: Voltage-gated potassium channel subunit beta-2 (Rattus norvegicus) (UniProt P62483); assay: inhibitors of rat Kvbeta2 reductase activity – biochemical, NADPH fluorescence, primary screen (AID 622;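 active means fluorescence slope higher than the sample average by over 3 SD, cut at about -0.22 in these data, passing the limit was not always enough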;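 further: slope of raw intensity against log time taken from 70 to 1610 s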); details: recombinant KvBeta, 4-cyanobenzaldehyde reduction, at 10 µM, stronger effect = higher value
[5] = biological target: Voltage-gated potassium channel subunit beta-2 (Rattus norvegicus) (UniProt P62483); assay: enhancers of rat Kvbeta2 NADPH turnover – biochemical, NADPH fluorescence, primary screen (AID 623;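 active means NADPH fluorescence slope more negative than the mean of all samples by about 3 SD, 99.7% confidence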;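 further: fluorescence intensity change per second fitted from 20 to 320 s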); details: Recombinant KvBeta, NADPH fluorescence decrease slope, 10 min; at 10 µM; stronger effect = lower value
[6] = biological target: Alpha-2C adrenergic receptor (Homo sapiens) (UniProt P18825); assay: compounds altering alpha2C-coupled GIRK flux – cell-based, HEK293 alpha2C/GIRK1/2, thallium flux, primary screen (AID 624;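 active means fluorescence slope after compound addition differing from the mean of all screened samples at 99.7% confidence, in either direction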;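 further: slope of fluorescence ratio to pre-addition baseline per second over 15 to 24 s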); details: thallium flux BTC fluorescence, at 10 µM, actives lie on both sides
[7] = blockers of RIG-like receptor reporter activation – cell-based, Sendai virus stimulus, luciferase, 10K MLSCN set, TLR/RLR signaling modifier project, primary screen (AID 602276;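 active means inhibition at or above 50% at 10 µM; inactive means inhibition below 50%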;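 further: firefly luciferase from ISG56 promoter only with Renilla not read in this screen; 0% = Sendai virus plus DMSO and 100% = medium plus DMSO without virus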); details: HEK293 RL24 IRF3 luciferase reporter, at 10 µM, stronger effect = higher value
[8] = TLR3 IRF3 reporter activation blockers – cell-based, poly I:C stimulus, luciferase, 10K MLSCN set, primary screen (AID 602277); details: HEK293-TLR3 RL24 IRF3 luciferase reporter, at 10 µM, stronger effect = higher value

Chain of Voltage-gated potassium channel subunit beta-2 (Rattus norvegicus) (P62483 whole entry, looked up): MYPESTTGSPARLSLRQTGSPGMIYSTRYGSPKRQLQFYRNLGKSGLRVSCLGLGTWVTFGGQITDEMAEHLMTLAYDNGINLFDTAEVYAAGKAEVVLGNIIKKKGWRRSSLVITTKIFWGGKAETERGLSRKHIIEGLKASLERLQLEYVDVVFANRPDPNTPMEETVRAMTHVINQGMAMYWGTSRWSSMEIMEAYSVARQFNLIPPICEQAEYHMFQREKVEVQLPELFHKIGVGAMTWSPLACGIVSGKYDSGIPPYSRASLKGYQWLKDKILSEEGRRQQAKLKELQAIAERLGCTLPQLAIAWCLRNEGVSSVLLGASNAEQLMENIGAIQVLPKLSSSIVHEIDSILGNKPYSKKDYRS
Chain of Alpha-2C adrenergic receptor (Homo sapiens) (P18825 whole entry, looked up): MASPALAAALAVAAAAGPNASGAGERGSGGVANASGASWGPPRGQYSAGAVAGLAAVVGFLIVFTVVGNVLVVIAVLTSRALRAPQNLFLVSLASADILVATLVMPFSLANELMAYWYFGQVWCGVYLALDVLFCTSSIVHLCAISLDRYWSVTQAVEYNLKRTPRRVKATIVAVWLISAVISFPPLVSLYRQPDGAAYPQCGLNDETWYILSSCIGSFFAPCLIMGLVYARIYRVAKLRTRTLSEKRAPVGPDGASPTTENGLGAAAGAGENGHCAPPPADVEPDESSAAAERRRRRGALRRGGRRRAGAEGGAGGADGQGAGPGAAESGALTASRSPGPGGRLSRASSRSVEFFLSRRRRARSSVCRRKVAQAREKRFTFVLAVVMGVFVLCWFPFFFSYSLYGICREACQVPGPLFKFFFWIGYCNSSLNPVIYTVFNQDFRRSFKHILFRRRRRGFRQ

| SMILES | cell count [1] | inhibition [1] | inhibition of aggregation [2] | nuclei count [2] | inhibition [3] | nuclei count [3] | fluorescence slope [4] | NADPH fluorescence slope [5] | slope [6] | inhibition [7] | inhibition [8] |
| --- | --- | --- | --- | --- | --- | --- | --- | --- | --- | --- | --- |
| CCn1ncc(Cl)c1C(=O)Nc1ccncc1 | 587 | -6.1% (inactive) | -21.9% (inactive) | 56.2% | -41% (inactive) | 101% | -0.577 (inactive) | -5.6e-05 (inactive) | 0.00342 (inactive) | 3.99% (inactive) | -1.03% (inactive) |
| COc1ccc(C2(C(=O)N3CCCC3)CCOCC2)cc1OC | 352 | 5.5% (inactive) | -9.9% (inactive) | 97.5% | 30.4% (inactive) | 111% | -0.341 (inactive) | -1.4e-05 (inactive) | 0.00553 (inactive) | 2.28% (inactive) | 15.1% (inactive) |
| CC(Oc1ccccc1)C(=O)NC1CC(C)(C)NC(C)(C)C1 (centres undefined) | 386 | 0.2% (inactive) | 4.3% (inactive) | 89.9% | 13.8% (inactive) | 102% | -0.261 (inactive) | -3.5e-05 (inactive) | 0.00587 (inactive) | 17.4% (inactive) | 26.2% (inactive) |
| CC(=O)c1cc(-c2ccc(F)cc2)n(CCC(=O)Nc2cc(C)[nH]n2)c1C | 360 | 0% (inactive) | -4.1% (inactive) | 102% | 0% (inactive) | 118% | -0.507 (inactive) | -3.1e-05 (inactive) | 0.00525 (inactive) | 4.04% (inactive) | 25.9% (inactive) |
| COc1cc(-c2nnc(SCc3c(F)cccc3Cl)o2)cc(OC)c1OC | 803 | 4.4% (inactive) | 8.8% (inactive) | 103% | 3.2% (inactive) | 106% | -0.493 (inactive) | -1.6e-06 (inactive) | 0.00634 (inactive) | -11.9% (inactive) | 1.41% (inactive) |
| O=C(Nc1ccccc1C(=O)N1CCOCC1)C1COc2ccccc2O1 (centres undefined) | 355 | 3.3% (inactive) | -5.7% (inactive) | 105% | -70.1% (inactive) | 123% | -0.437 (inactive) | -1.5e-05 (inactive) | 0.00506 (inactive) | 6.31% (inactive) | 11.6% (inactive) |
| CC1(C)NC(=O)N(CC(O)CN2CCCCC2)C1=O (centres undefined) | 658 | 1.6% (inactive) | 10.5% (inactive) | 93.2% | 36.5% (inactive) | 109% | -0.47 (inactive) | -1.7e-06 (inactive) | 0.00522 (inactive) | -4.08% (inactive) | -0.921% (inactive) |
| CC1Cc2nc(SCC(=O)Nc3ccc(F)cc3F)n(C)c(=O)c2S1 (centres undefined) | 366 | -0.6% (inactive) | -7.8% (inactive) | 104% | 0.8% (inactive) | 113% | -0.587 (inactive) | -3.7e-05 (inactive) | 0.00486 (inactive) | 15.3% (inactive) | 11.8% (inactive) |
| CCCS(=O)(=O)N1CCN(Cc2ccc(OCc3ccccc3)c(OC)c2)CC1 | 247 | -5% (inactive) | 9.9% (inactive) | 79.6% | -25.9% (inactive) | 101% | -0.549 (inactive) | -4.2e-05 (inactive) | 0.0062 (inactive) | -20.2% (inactive) | -19.3% (inactive) |
| CCCC(NC(=O)c1ccccc1)c1nc2ccccc2n1Cc1ccc(C(=O)OC)o1 (centres undefined) | 722 | 5.5% (inactive) | 7.1% (inactive) | 105% | -91.8% (inactive) | 119% | -0.372 (inactive) | -3.2e-06 (inactive) | 0.00315 (inactive) | 0.936% (inactive) | 16.6% (inactive) |
| O=C(CSc1nnc(COc2ccc(Cl)cc2)o1)OC1CCCCC1 | 530 | -5.9% (inactive) | -7.1% (inactive) | 119% | 9.7% (inactive) | 103% | -0.524 (inactive) | -5.9e-07 (inactive) | 0.00539 (inactive) | 1.22% (inactive) | -1.92% (inactive) |
| COc1cccc(-c2nc(CS(=O)(=O)CC(=O)NCc3ccc(Cl)cc3)c(C)o2)c1 | 840 | -2.3% (inactive) | -4.4% (inactive) | 122% | -41.4% (inactive) | 118% | -0.554 (inactive) | 1.6e-06 (inactive) | 0.00669 (inactive) | -3.28% (inactive) | 18% (inactive) |
| C=CCn1c(COc2ccccc2)nnc1SCC(=O)C(C)(C)C | 733 | 0.9% (inactive) | -8.3% (inactive) | 102% | 7.8% (inactive) | 98.4% | -0.449 (inactive) | -3.9e-05 (inactive) | 0.00312 (inactive) | 3.19% (inactive) | 22.7% (inactive) |
| Cc1ccccc1OCCn1c(=O)oc2ccccc21 | 316 | -4.7% (inactive) | -1.9% (inactive) | 144% | -43.9% (inactive) | 128% | -0.353 (inactive) | -8e-06 (inactive) | 0.00518 (inactive) | 5.52% (inactive) | -6.56% (inactive) |
| CCCCN(Cc1cc2cc(OC)ccc2[nH]c1=O)C(=O)c1ccccn1 | 339 | -17.9% (inactive) | -18.3% (inactive) | 101% | -11.8% (inactive) | 89.4% | -0.332 (inactive) | -6.3e-05 (inactive) | 0.00511 (inactive) | -4.21% (inactive) | 98.1% (active) |
| Cc1ccc(S(=O)(=O)N2CCC(C(=O)NCCN3CCCCCC3)CC2)cc1 | 768 | -9.5% (inactive) | -2.1% (inactive) | 102% | -87.4% (inactive) | 110% | -0.456 (inactive) | -6.3e-05 (inactive) | 0.00469 (inactive) | 11.2% (inactive) | 32.9% (inactive) |
| O=C(CCn1c(=S)[nH]c2ccccc2c1=O)NCC1CCCO1 (centres undefined) | 491 | 9.4% (inactive) | 6% (inactive) | 99.2% | 8% (inactive) | 109% | -0.622 (inactive) | -8.8e-06 (inactive) | 0.0038 (inactive) | 8.18% (inactive) | 2.45% (inactive) |
| COc1ccc(NC(=O)C2CCCN2S(=O)(=O)c2cccc3cccnc23)c(OC)c1 (centres undefined) | 645 | -8.6% (inactive) | 2.8% (inactive) | 77.7% | -59.6% (inactive) | 103% | -0.626 (inactive) | 2.3e-06 (inactive) | 0.00652 (inactive) | 1.34% (inactive) | 38.4% (inactive) |
| c1ccc(Cn2ncc3c2ncn2c(-c4ccncc4)nnc32)cc1 | 430 | -10.4% (inactive) | -7.2% (inactive) | 117% | -36% (inactive) | 98.3% | -0.517 (inactive) | -1.5e-05 (inactive) | 0.00557 (inactive) | -13.1% (inactive) | -7.97% (inactive) |
